The whole screen tested about 310,000 compounds, of which about 14,000 (4.5%) showed an effect of 50% or more. Effects have a minus sign here. The sample as a whole holds a higher share of strong results than the screen did.
Molecular target: human ether-à-go-go-related gene (hERG) potassium channel (human, UniProt Q12809)
Assay: primary screen, population patch clamp on CHO cells stably expressing hERG; higher = less effect of the substance
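Note: peak tail current of the secondary pulse compared with the same well before compound.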

human ether-à-go-go-related gene (hERG) potassium channel, sequence (Q12809 whole entry, looked up): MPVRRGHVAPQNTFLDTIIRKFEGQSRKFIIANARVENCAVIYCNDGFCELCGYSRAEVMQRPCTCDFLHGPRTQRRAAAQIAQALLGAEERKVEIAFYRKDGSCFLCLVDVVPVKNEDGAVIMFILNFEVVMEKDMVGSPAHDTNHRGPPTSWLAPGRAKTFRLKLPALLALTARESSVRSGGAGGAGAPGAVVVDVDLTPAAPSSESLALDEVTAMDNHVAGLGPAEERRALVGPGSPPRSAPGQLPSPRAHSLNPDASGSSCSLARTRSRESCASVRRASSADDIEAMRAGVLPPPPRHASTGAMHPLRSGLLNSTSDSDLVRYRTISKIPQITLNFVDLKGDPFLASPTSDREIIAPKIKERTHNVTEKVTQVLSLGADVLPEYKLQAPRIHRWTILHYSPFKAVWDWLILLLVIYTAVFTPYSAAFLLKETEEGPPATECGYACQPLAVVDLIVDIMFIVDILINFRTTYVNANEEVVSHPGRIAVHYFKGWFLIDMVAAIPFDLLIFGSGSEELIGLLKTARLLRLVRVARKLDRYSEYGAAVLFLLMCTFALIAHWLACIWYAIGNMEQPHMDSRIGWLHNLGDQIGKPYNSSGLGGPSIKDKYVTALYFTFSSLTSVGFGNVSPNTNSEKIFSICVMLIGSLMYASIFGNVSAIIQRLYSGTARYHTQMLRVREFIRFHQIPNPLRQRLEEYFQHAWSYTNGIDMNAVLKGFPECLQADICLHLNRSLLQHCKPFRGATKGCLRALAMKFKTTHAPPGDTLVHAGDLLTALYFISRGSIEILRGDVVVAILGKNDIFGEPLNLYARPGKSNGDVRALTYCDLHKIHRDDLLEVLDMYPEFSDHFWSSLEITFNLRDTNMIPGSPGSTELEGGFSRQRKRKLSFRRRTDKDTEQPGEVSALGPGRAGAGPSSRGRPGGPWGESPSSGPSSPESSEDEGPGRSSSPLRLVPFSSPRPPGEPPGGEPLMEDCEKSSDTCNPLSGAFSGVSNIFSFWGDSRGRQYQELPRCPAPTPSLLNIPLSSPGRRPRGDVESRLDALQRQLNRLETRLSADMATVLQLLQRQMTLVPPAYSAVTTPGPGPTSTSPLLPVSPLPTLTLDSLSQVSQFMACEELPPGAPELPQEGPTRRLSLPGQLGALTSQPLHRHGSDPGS

| SMILES | hERG current change (%, negative = inhibition) at 10uM |
| --- | --- |
| c1ccc(C2=Nn3c(nnc3-c3cccnc3)SC2)cc1 | -25.4% |
| Cc1ccc(-c2nc(C3CCCN(S(=O)(=O)c4ccc(C)cc4)C3)no2)cc1 (stereo not drawn) | 12.2% |
| Cc1nnc(NC(=O)c2cccc(F)c2)s1 | 4.08% |
| CC1C(=O)N2CCCc3cc(S(=O)(=O)N(C)Cc4ccccc4)cc1c32 (stereo not drawn) | -14.7% |
| O=C(COc1ccc(-c2ccccc2)cc1)N1CCN(C(=O)c2cccnc2)CC1 | -57.9% |
| CCC1(CC)C(=O)C2=C3C1[C@H](C(=O)OC)C=C(C(=O)OC)C[C@H]3[C@H]1C(=O)NC(=O)[C@H]1[C@H]2C (stereo partly drawn) | 3.57% |
| COc1cc(NC(=O)CN2CCN(CC(=O)Nc3ccccc3OC)CC2)cc(OC)c1 | 0.0651% |
| COCCN(C(=S)Nc1cccc(C)c1)C(C)c1cccnc1 (stereo not drawn) | -4.61% |
| CCN(CC)CCCN(C(=O)c1ccccc1C)c1nc(-c2ccc(OC)cc2)cs1 | -55.5% |
| COc1ccc(CN(C)C(=O)COC(=O)c2c(C)nn(-c3ccc(F)cc3)c2Cl)cc1 | -71.1% |
| CC(C)(C)C1CCC(OC(=O)C[N+]2(C)CCCCC2)CC1.[I-] (stereo not drawn) | 23.1% |
| O=C1c2ccccc2C(=O)N1CCCCN(C(=O)c1ccc([N+](=O)[O-])cc1)c1ccc(Cl)cc1 | -3.93% |
| COc1ccccc1CNC(=O)C1CC2Cn3c(nc4cc(C)c(C)cc43)C2N1C (stereo not drawn) | -27% |
| CCn1c2ccccc2c2cc(CN3CCN(Cc4cc(OC)ccc4O)CC3)ccc21.O=C(O)C(=O)O | 7.15% |
| NC(=O)C1CC(=O)N(c2ccc(OCc3ccc([N+](=O)[O-])cc3)cc2)C1 (stereo not drawn) | -30.8% |
| CCCCCCn1c(O)c(C(C)=NC)c(=O)[nH]c1=O | 1.56% |
| CCOc1ccc(CN2CCN(CC(O)Cn3c4ccccc4c4ccccc43)CC2)cc1 (stereo not drawn) | -70.9% |
| CCOCCCNC(=S)N1CCCN(c2nc3cc(C)ccc3cc2C#N)CC1 | -30.9% |
| NC(=O)C1CCN(C(=O)C2CC(=O)N(c3ccc(F)cc3)C2)CC1 (stereo not drawn) | 13.7% |
| Br.CC(C)CCC1CC(CSC(=N)N)OC1=O (stereo not drawn) | -14% |
| Cc1nc(N=C(N)N)nc2ccccc12 | 23.6% |
| CCN1CCN(c2ccc(S(=O)(=O)N3CCOCC3)cc2NC(=O)CC(C)C)CC1 | 0.99% |

| SMILES | hERG current change (%, negative = inhibition) at 10uM |
| --- | --- |
| Cc1ccc(C(C)C)c(OCC(=O)Nc2ccc3c(c2)nc(CN2CCCC2)n3C)c1 | -76.2% |
| O=C(CN1CCN(C(=O)N2CCCCC2)CC1)Nc1ccc(F)cc1 | -74.9% |
| CCOc1ccc(NC(=O)CSc2nc(=O)n(Cc3cccnc3)c3c2CCC3)cc1 | -8.74% |
| Br.N=c1n(CCN2CCCCC2)c2ccccc2n1CC(=O)c1cccc([N+](=O)[O-])c1 | -69% |
| N#Cc1cc2c(nc1SCC(=O)Nc1sc3c(c1C#N)CCC3)CCCC2 | 4.92% |
| Cc1[nH]n(-c2ccccc2)c(=O)c1C=NCc1ccncc1 | -58.1% |
| Cc1cccc(-n2ncc3c2CCCC3NC(=O)CCc2ccncc2)c1C (stereo not drawn) | 4.95% |
| Cc1ccc(NC(=O)CCNC(=O)c2ccc([N+](=O)[O-])cc2)cc1S(=O)(=O)N(C)C | -66.9% |
| O=C(NC1CCCc2ccccc21)c1ccc([N+](=O)[O-])cc1 (stereo not drawn) | -53.4% |
| Br.COc1ccc(-c2nc3n(c2C)CCC3)cc1 | -6.52% |
| Cc1nnc2ccc(N3CCN(c4ccccn4)CC3)nn12 | -57% |
| CCC1C(=O)C(CC)C(c2ccccc2)NC1c1ccccc1 (stereo not drawn) | 11.9% |
| Cc1nnc2n(c1=O)N=C(c1ccc(Cl)cc1)CS2 | 6.25% |
| O=C1S/C(=C\c2ccc(Cl)cc2)C(=O)N1CCn1cnnn1 | -0.978% |
| O=C(O)c1ccc(N2CCN(Cc3ccc4c(c3)OCO4)CC2)c([N+](=O)[O-])c1 | 17.3% |
| COc1cccc(-c2nnc(SCc3nc4ccccc4s3)n2C)c1 | -29% |
| COc1ccc(C(=O)NC(C)c2nnc(SCC(=O)NC3CCCC3)n2C)cc1 (stereo not drawn) | 4.98% |
| O=C(NCCCN1CCOCC1)c1cc(-c2cccs2)on1 | -15.7% |
| O=C1c2ccccc2C(=O)c2c1cccc2N1CCN(C/C=C/c2ccccc2)CC1 | -7.23% |
| O=C(COc1ccc(S(=O)(=O)N2CCCC2)cc1Cl)N1CCN(c2ccccc2)CC1 | -15.5% |
| CCc1nc(SCC(=O)NCc2ccco2)c2c(=O)n(C)c(=O)n(C)c2n1 | -0.832% |
| O=C(NC1CCCCC1)C(c1ccc(F)cc1)N(CCN1CCOCC1)C(=O)c1ccc(-c2ccccc2)[nH]1 (stereo not drawn) | 24.4% |

| SMILES | hERG current change (%, negative = inhibition) at 10uM |
| --- | --- |
| CO/N=C/c1ccc(N2CCN(C(=O)c3cccc(C(F)(F)F)c3)CC2)c([N+](=O)[O-])c1 | -43.5% |
| COc1ccc(NS(=O)(=O)c2ccc(NC(=O)C3CC3)cc2)cc1 | 18.6% |
| O=C(NCc1ccco1)c1ccc(Cn2c(=O)c3ccccc3n(Cc3ccc(Cl)cc3)c2=O)cc1 | 8.16% |
| CCCCNC(=O)CCSc1ccc(C)cc1 | -2.9% |
| O=C(NCCCN1CCCCC1)c1ccc(CS(=O)c2ccc(F)cc2)o1 (stereo not drawn) | -0.35% |
| Cc1nc(-n2nnc3cc(C)c(C)cc32)c2c3c(sc2n1)CCCC3 | -1.48% |
| Cc1ccc(CSCCNC(=O)c2cccc([N+](=O)[O-])c2)cc1 | -64.1% |
| O=C(NCC1CCCO1)C1CCN(c2ccc(S(=O)(=O)N3CCCC3)cc2)CC1 (stereo not drawn) | -4.69% |
| Nc1cc2ccccc2oc1=O | 8.37% |
| COc1ccc(C(c2nnnn2Cc2cccs2)N2CCN(c3ccccc3F)CC2)cc1OC.Cl (stereo not drawn) | -39.6% |
| Cc1ccc(OCc2nc(C#N)c(N3CCCC3)o2)cc1 | -62.8% |
| Cn1c(=O)[nH]c2nncnc2c1=O | -13% |
| COc1ccc(NC(=O)c2ccco2)cc1NC(=O)c1ccccc1F | 25.6% |
| CCOC(CNc1cc(C)nc2c(-c3ccccc3OC)c(C)nn12)OCC | 8.64% |
| Cc1c(NC(=O)C2CCN(S(=O)(=O)c3ccccc3)CC2)c(=O)n(-c2ccccc2)n1C | 4.47% |
| Cc1cccc(NC(=O)CN2CCN(C(=O)C(C)Oc3ccc(C#N)cc3)CC2)c1C (stereo not drawn) | -76.9% |
| CN(C)CCCNC(=S)Nc1ccc(Br)cc1 | -11.6% |
| Cc1nn(CC(=O)NCCCN2CCN(C)CC2)c(=O)c2cc(-c3ccccc3)nn12 | 0.586% |
| Cc1ccc(OCC(=O)NC(C)c2ccc(Cl)c(Cl)c2)c([N+](=O)[O-])n1 (stereo not drawn) | -21.4% |
| CCOc1ccccc1NS(=O)(=O)c1cc2c3c(c1)C(C)C(=O)N3CCC2 (stereo not drawn) | 5.26% |
| Cc1ccc(OCc2cc(C(=O)N3CC4C[C@@H]5CC3C[C@H](C4)C5)no2)cc1C | 15.7% |
| CC(C)[C@H](NC(=O)[C@H]1N2C(=O)c3ccccc3C2SC1(C)C)C(=O)NCc1ccco1 (stereo partly drawn) | 2.21% |

| SMILES | hERG current change (%, negative = inhibition) at 10uM |
| --- | --- |
| COC(=O)C1=NN(c2cccc(C)c2)C2C(=O)N(c3ccccc3OC)C(=O)C12 (stereo not drawn) | -4.79% |
| COc1ccc2c(c1OC)C(=O)OC2c1c(O)n(Cc2ccc(F)cc2)c(=O)[nH]c1=O (stereo not drawn) | 3.09% |
| Cc1ccc(-c2csc(NC(=O)c3c(C)noc3C)n2)cc1 | -31.7% |
| CCCCn1c(=O)c(C(=O)Nc2ccccc2S(N)(=O)=O)c(O)c2ccccc21 | -12.3% |
| Brc1ccc2nc(N3CCCC3)sc2c1 | 13% |
| Cl.NCCOc1ccccc1OCCN | 22.1% |
| O=C(CSc1ncn[nH]1)Nc1cccc(S(=O)(=O)N2CCCCCC2)c1 | -77.1% |
| COc1cc(CC(=O)OCC(=O)Nc2cc([N+](=O)[O-])ccc2Cl)cc(OC)c1OC | -50% |
| O=C(c1nc2ccccn2c1CN1CCCC(OCc2ccccc2)C1)N1CCCC1 (stereo not drawn) | -44.8% |
| Cc1cccc(NC(=O)N2CCN(Cc3ccccc3)CC2)c1 | 8.14% |
| CCNc1nc(Oc2ccc(C(=O)OCC)cc2)nc(N2CCOCC2)n1 | -6.59% |
| CC1CCCC(NC(=O)CCC(=O)NCc2ccccc2)C1C (stereo not drawn) | 11.5% |
| O=Cc1c(NCc2ccccc2F)c2ccccc2[nH]c1=O | 13.8% |
| CN=C(Nc1ccccc1OC)SC1CC(=O)N(c2ccc(C(=O)OC)cc2)C1=O (stereo not drawn) | -12.5% |
| O=C(NCC1CCCO1)c1cc2c([nH]c3ccccc32)c(-c2cccc(Cl)c2)n1 (stereo not drawn) | -20.5% |
| COc1ccccc1Nc1nc(N)nc(CN2CCc3ccccc3C2)n1 | -44.8% |
| O=C(OCC(=O)N1CCCc2ccccc21)c1cccc(C(F)(F)F)c1 | -6.7% |
| O=[N+]([O-])c1ccc(N(CC(O)CN2CCCCC2)S(=O)(=O)c2ccccc2)cc1 (stereo not drawn) | -74% |
| Cn1c(SCc2cccnc2)nc2c(c1=O)SCC2 | 7.48% |
| N#Cc1ccc(-c2ccc(OCC(=O)NCC(=O)Nc3ccc(F)c(F)c3F)cc2)cc1 | -7.98% |
| N/C(=N\[N+](=O)[O-])N1CCN(C(=O)OC2CCCC2)CC1 | 19.4% |

— PMC4336329 (PLoS ONE, 2015)
